Rows were chosen to be rich in hits. Some 0.5% of all compounds tested hit in one or more screens of this group.
E coli growth-1 – E. coli V3065 growth inhibition, primary screen, counter-screen for AddAB inhibitor project, absorbance, OD600 | 18 h | inhibition, % at 11.9 µM | hit rate 0.27% among 330,000 | AID 449728, 2010;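 active = inhibition above the campaign's mean inhibition across all tested compounds plus 3 SD, cut at about 9.9% in these data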;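 note: uninfected addAB+ strain grown without phage in ampicillin broth; 0% = DMSO wells and 100% = ciprofloxacin 0.95 µg/ml wells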
AddAB inh – growth inhibition of E. coli expressing H. pylori AddAB, primary screen, AddAB inhibitor project, absorbance; hit rate 0.29% among 330,000; inhibition, % at 11.9 µM; AID 435030, 2010; in the data active = inhibition above about 12%;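 note: 0% = vehicle wells of infected cells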
E coli growth-2 – E. coli growth inhibition, primary screen, OD600 | hit rate 0.21% among 330,000 | OD600 absorbance (test concentration not listed) | Escherichia coli growth, 23 h; stronger effect = lower value;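 active = OD600 absorbance below the run mean of sample wells minus 3.6 SD, in any replicate, cut at about 0.56 in these data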
Tat export inh – E. coli Tat export inhibitors, primary screen, MC4100, TorA-mCherry reporter, fluorescence, single point; inhibition, % at 10 µM; hit rate 0.036% among 340,000; AID 488895, 2010;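 active = mean replicate inhibition at least 50% and at least half of replicates individually reaching 50%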;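 note: exported cargo escapes ClpAP degradation while cytoplasmic cargo is degraded and loses fluorescence; 0% = median of neutral control wells and 100% = median of NaSCN control wells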
phage Ecoli inh – growth loss of phage-infected E. coli, primary screen, RecBCD inhibitor project, absorbance, with phage, HTS; inhibition, % at 11.9 µM; hit rate 0.26% among 360,000; in the data active = inhibition above about 11%
AddAB confirm – growth loss of phage-infected E. coli expressing H. pylori AddAB, confirmation, AddAB inhibitor project, absorbance, E. coli V3065, T4 phage, triplicate; shares compounds with AddAB inh; OD; T4 phage with gene 2 nonsense mutations; inhibition, % at 11.9 µM; hit rate 64% among 880;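 active = mean inhibition above a set limit taken from the earlier primary screen, cut at about 13% in these data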;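 note: higher means less bacterial growth since AddAB block lets phage replicate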
RecBCD counter – growth loss of RecBCD+ E. coli with mutant T4 phage, counter-screen for AddAB inhibitor project, absorbance, V66 E. coli. shares compounds with AddAB inh. OD growth. inhibition, % at 11.9 µM. hit rate 73% among 880. AID 488955, 2010;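 active = mean inhibition above the mean of solvent-only control wells plus 3 SD, cut at about 4% in these data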;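 note: optical density read after an 18 h incubation at 37 °C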
Bact viability – bacterial viability inhibition counter-screen, confirmation, counter-screen for AddAB inhibitor project, absorbance. absorbance (AddAB counterscreen). inhibition, % at 11.9 µM. shares compounds with AddAB inh. hit rate 35% among 880; in the data active = inhibition above about 25%
Numbers without * were called inactive; ? = inconclusive; . = no result given.

SMILES | E coli growth-1 | AddAB inh | E coli growth-2 | Tat export inh | phage Ecoli inh | others
COc1ccc2cc(C(=O)C3CCCN(C(=O)c4snnc4C)C3)ccc2c1 (configuration not stated) | -1 | -3 | 0.69 | 3 | -1
CN(C)N=Nc1nc[nH]c1C(N)=O | 12* | 18* | 0.59 | -5 | 7 | AddAB confirm=74*;RecBCD counter=4.0*;Bact viability=40*
COc1ccc(C2C3C(=O)N(C(C)(C)C)C(=O)C3[C@]3(C)C(=O)N(c4cccc(Cl)c4)C(=O)N23)cc1 (some centres not stated) | . | . | 0.67 | . | .
Cc1ccc(-n2[nH]c(C)c(C=Nc3ccc(S(=O)(=O)Nc4nccs4)cc3)c2=O)cc1 | 9 | 13* | 0.66 | . | .
Cc1nnc(SCC(=O)NCc2ccc3c(c2)OCO3)s1 | 44* | 19* | 0.68 | -14 | 1 | AddAB confirm=-6;RecBCD counter=0;Bact viability=-4
O=C(C1=CC(c2ccc(C(F)(F)F)cc2)CC(OCCCCO)O1)N1CCCCCCC1 (configuration not stated) | . | . | 0.67 | . | .
CCCCCCCCC[n+]1cccc2c3ccccc3ccc21 | 16* | 15* | 0.49* | -12 | . | AddAB confirm=9;RecBCD counter=6.6*;Bact viability=7
COc1ccc(C=NNC(=O)c2ccc(Cn3cc([N+](=O)[O-])cn3)o2)c(OC)c1C | . | . | 0.72 | . | .
Cc1cc(-c2ccccc2)n(-c2cc(NN=Cc3ccccc3O)ncn2)n1 | . | . | 0.71 | . | .
O=C(COc1ccccc1)NCC(c1ccco1)N1CCCCC1 (configuration not stated) | 98* | 98* | 0.6 | 1 | 2 | AddAB confirm=3;RecBCD counter=3;Bact viability=0
C[C@]1(C(=O)O)C=CC(Cc2ccccc2)N1C(=O)c1ccccc1 (some centres not stated) | . | . | 0.7 | . | .
O=C(NC(NC(=S)Nc1ccccc1O)C(Cl)(Cl)Cl)c1ccco1 (configuration not stated) | 4 | 9 | 0.61 | -14 | 6
Cc1ccc(OCC(=O)Nc2cc(C)on2)c([N+](=O)[O-])n1 | 15* | 19* | 0.69 | 1 | 6 | AddAB confirm=42*;RecBCD counter=6.7*;Bact viability=26*
CCN1CCN(C(=S)NC(=O)c2cc(OC)c(OC)c(OC)c2)CC1 | 2 | 1 | 0.7 | 2 | 2
CCCN1CCN(C(=O)c2cc3c(s2)-c2ccccc2OC3)CC1 | 13* | 15* | 0.72 | 1 | 8 | AddAB confirm=23*;RecBCD counter=7.3*;Bact viability=16
CCC1=C(OC(=O)N(CC)CC)N2C(=O)OC(=NCC(=O)OC)[C@]2(Cc2ccccc2)C2C1=CCC1C(=O)N(C)C(=O)C12 (some centres not stated) | . | . | 0.71 | . | .
CN1CC2C3C(=O)N(Cc4ccccc4)C(=O)C3[C@](Cc3ccccc3)(C1=O)N2C(=O)c1ccc(F)cc1 (some centres not stated) | . | . | 0.66 | . | .
CC(NC(=O)c1nc[nH]c1C(=O)NC(Cc1ccccc1)C(=O)OCc1ccccc1)c1ccccc1 (configuration not stated) | . | . | 0.66 | . | .
O=C(O)c1ccnc(Cl)c1 | -1 | 1 | 0.65 | -7 | 1
CCCc1[nH]nc2c1C1(C(=O)N(CC)c3ccccc31)C(C#N)=C(N)O2 (configuration not stated) | 26* | 17* | 0.7 | -5 | . | AddAB confirm=-4;RecBCD counter=-1;Bact viability=-4
Cc1ccnc(NC(c2cccnc2)c2ccc3cccnc3c2O)c1 (configuration not stated) | 12* | 12* | 0.65 | ? | 15* | AddAB confirm=12;RecBCD counter=12*;Bact viability=5
Cc1ccc(C(=O)Nc2ccc3ccccc3n2)cc1 | -1 | 4 | 0.66 | -4 | 2
CN=c1c([N+](=O)[O-])nn(-c2ccc3c(c2)OCCO3)n1O | 19* | 21* | 0.54 | 1 | 6 | AddAB confirm=31*;RecBCD counter=9.9*;Bact viability=31*
NC1=NCC(Cc2ccc(O)cc2)N1CCC12CC3CC(CC(C3)C1)C2 (configuration not stated) | . | . | 0.61 | . | .
COc1ccc(OCc2cc(C(=O)N(C)C3CCOC3)no2)c(Cl)c1 (configuration not stated) | 0 | 2 | 0.65 | -8 | 2
SMILES | E coli growth-1 | AddAB inh | E coli growth-2 | Tat export inh | phage Ecoli inh | others
C[C@H]1c2cccc(O)c2C(O)=C2C(=O)[C@]3(O)C(O)=C(C(N)=O)C(=O)[C@@H](N(C)C)C3[C@@H](O)C21 (some centres not stated) | 100* | 99* | . | 146* | 101* | AddAB confirm=99*;RecBCD counter=98*;Bact viability=100*
COC(=O)C1C2CC3c4[nH]c5cc(OC)ccc5c4CCN3CC2CC(OC(=O)C=Cc2cc(OC)c(OC)c(OC)c2)C1OC (configuration not stated) | . | . | 0.72 | . | .
Cc1cc(N/N=C/c2ccc(O)cc2O)nc(-c2ccccc2O)n1 | 4 | 14* | . | 1 | . | AddAB confirm=17*;RecBCD counter=7.1*;Bact viability=9
Cc1ccc(C(NC(=O)C(C)C)c2cc([N+](=O)[O-])c3cccnc3c2O)cc1 (configuration not stated) | 1 | 6 | 0.66 | -8 | 3
CCOC(=O)c1cn(CC)c2cc(N3CCSCC3)c(F)cc2c1=O | 83* | 75* | 0.46* | 38 | 7 | AddAB confirm=97*;RecBCD counter=1;Bact viability=11
C#CCNC(=O)C1=CC(c2ccc3c(c2)OCO3)CC(OCCCCO)O1 (configuration not stated) | . | . | 0.64 | . | .
CCCCC(=O)N1CC=CC(c2ccc(OC)cc2)N(Cc2ccc(F)cc2)C(=O)C1Cc1ccccc1 (configuration not stated) | . | . | 0.72 | . | .
CC(=CC=C(C#N)C#N)c1cc(C#N)c(N)o1 | . | . | 0.71 | . | .
O=[N+]([O-])c1ccc(/C=N\NS(=O)(=O)c2ccc(F)cc2)o1 | 20* | 93* | . | -9 | 11 | AddAB confirm=99*;RecBCD counter=8.0*;Bact viability=54*
CC1NC(=O)C(CCC(N)=O)NC(=O)c2cc([N+](=O)[O-])cc(I)c2NCCC(C(N)=O)NC1=O (configuration not stated) | . | . | 0.71 | . | .
CCN(Cc1ccccc1)c1ccc(C=NN=C(N)N)cc1 | . | . | 0.5* | . | .
COc1ccc(S(=O)(=O)N/N=C\c2ccc([N+](=O)[O-])o2)c(OC)c1 | 24* | 30* | . | -21 | 10 | AddAB confirm=100*;RecBCD counter=8.3*;Bact viability=40*
NC(N)=NN=Cc1ccc(OCc2ccccc2)c(OCc2ccccc2)c1 | . | . | 0.069* | . | .
c1ccc(Nc2ccccc2Nc2ccccn2)nc1 | 4 | 2 | 0.71 | 0 | 2
CN1C(=O)C2C(C=Cc3ccccc3)N3C(=O)CN(CCO)C(=O)[C@@]3(Cc3ccccc3)C2C1=O (some centres not stated) | . | . | 0.67 | . | .
CCCc1cc(C(=O)Nc2ccccc2SC)no1 | 91* | 98* | 0.76 | -6 | 3 | AddAB confirm=0;RecBCD counter=0;Bact viability=-3
O=C(NCc1ccco1)c1ccc([N+](=O)[O-])o1 | 9 | 35* | . | -2 | 8 | AddAB confirm=76*;RecBCD counter=6.6*;Bact viability=15
CCn1cc(C(=O)N[C@@H](C)C(=O)NCCCO)c(=O)c2cc3c(cc21)OCO3 | . | . | 0.58 | 4 | 2
CC[C@]12C(=O)N(C)CC(C3C(=O)N(C)C(=O)C31)N2C(=O)c1ccc(Cl)c(Cl)c1 (some centres not stated) | . | . | 0.69 | . | .
Cc1cccc(NC(=O)NC(C)C(c2cccs2)N2CCOCC2)c1 (configuration not stated) | 99* | 100* | 0.73 | -10 | 4 | AddAB confirm=-1;RecBCD counter=2;Bact viability=3
O=C(N/N=C/c1ccc([N+](=O)[O-])o1)C1CCCC1 | 9 | 12* | . | -5 | 8 | AddAB confirm=74*;RecBCD counter=5.0*;Bact viability=13
O=C(Nc1ccc2oc(-c3ccncc3)nc2c1)c1ccc([N+](=O)[O-])o1 | 15* | 18* | 0.6 | 0 | 3 | AddAB confirm=89*;RecBCD counter=8.8*;Bact viability=24
O=C(COc1ccc(Cl)cc1[N+](=O)[O-])NC1CCCCC1 | 20* | 35* | 0.72 | 3 | 3 | AddAB confirm=-3;RecBCD counter=2;Bact viability=-3

Screens: PubChem BioAssay, several laboratories
